PubChem BioAssay AID1159580 (chemical genetic matrix, 2015)
Screen size: about 5,500 compounds; about 2,000 (36%) were called active. Another 18% or so got no clear call; they are omitted. Cut-off read from the data, not from the text of the source: active = normalized growth mostly below about 0.91 (no sharp cut-off); inconclusive = no clear call, values can overlap the other calls; inactive = mostly above about 0.92. This is one part of the list.

Assay: chemical genetic growth profiling, strain panel (AID 1159580);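 note: tested at 20 µM; growth read once vehicle control cultures reached saturation at 30 °C; 1 = growth at the plate median or of vehicle wells; lower values mean less growth of the strain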
Settings: growth OD

Measured: normalized growth

COC(=O)CCC(=O)O[C@H]1CCC2(C)C(CCC3C2C(=O)[C@@H](O)C2(C)C3CC3OC4(CCC(C)CO4)[C@@H](C)C32)C1 (stereo partly specified)
inactive: S. cerevisiae deletion strains, locus YAL013W, strain DEP1, active compounds read low 0.991 | S. cerevisiae deletion strains, locus YBR021W, strain FUR4, active compounds read low 1.01 | S. cerevisiae deletion strains, locus YBR229C, strain ROT2, active compounds read low 1.01 | S. cerevisiae deletion strains, locus YCL029C, strain bik1, active compounds read low 0.997 | S. cerevisiae deletion strains, locus YDL035C, strain GPR1, active compounds read low 0.993 | S. cerevisiae deletion strains, locus YDL074C, strain BRE1, active compounds read low 0.997 | S. cerevisiae deletion strains, locus YDL101C, strain DUN1, active compounds read low 1.02 | S. cerevisiae deletion strains, locus YDL134C, strain PPH21, active compounds read low 1 | S. cerevisiae deletion strains, locus YDL185W, strain tfp1, active compounds read low 0.996 | S. cerevisiae deletion strains, locus YDL192W, strain arf1, active compounds read low 1 | S. cerevisiae deletion strains, locus YDR101C, strain arx1, active compounds read low 0.997 | S. cerevisiae deletion strains, locus YDR150W, strain NUM1, active compounds read low 1 | S. cerevisiae deletion strains, locus YDR162C, strain NBP2, active compounds read low 1 | S. cerevisiae deletion strains, locus YDR318W, strain mcm21, active compounds read low 0.996 | S. cerevisiae deletion strains, locus YDR388W, active compounds read low 0.994 | S. cerevisiae deletion strains, locus YDR502C, strain sam2, active compounds read low 1 | S. cerevisiae deletion strains, locus YEL061C, strain CIN8, active compounds read low 1.01 | S. cerevisiae deletion strains, locus YER110C, active compounds read low 0.996 | S. cerevisiae deletion strains, locus YER155C, strain BEM2, active compounds read low 1.01 | S. cerevisiae deletion strains, locus YER167W, strain BCK2, active compounds read low 1.02 | S. cerevisiae deletion strains, locus YGL078C, strain dbp3, active compounds read low 0.991 | S. cerevisiae deletion strains, locus YGL086W, strain mad1, active compounds read low 1 | S. cerevisiae deletion strains, locus YGL248W, strain PDE1, active compounds read low 1 | S. cerevisiae deletion strains, locus YGR078C, strain PAC10, active compounds read low 1.02 | S. cerevisiae deletion strains, locus YGR135W, strain pre9, active compounds read low 1 | S. cerevisiae deletion strains, locus YGR229C, strain SMI1, active compounds read low 1.01 | S. cerevisiae deletion strains, locus YGR252W, strain gcn5, active compounds read low 0.963 | S. cerevisiae deletion strains, locus YHR030C, strain SLT2, active compounds read low 1.01 | S. cerevisiae deletion strains, locus YHR079C, strain IRE1 (second series), active compounds read low 0.991 | S. cerevisiae deletion strains, locus YHR094C, strain hxt1, active compounds read low 0.998 | S. cerevisiae deletion strains, locus YHR129C, strain ARP1, active compounds read low 0.999 | S. cerevisiae deletion strains, locus YHR200W, strain rpn10, active compounds read low 1 | S. cerevisiae deletion strains, locus YIL066C, strain RNR3, active compounds read low 1.01 | S. cerevisiae deletion strains, locus YIL073C, strain SPO22, active compounds read low 1 | S. cerevisiae deletion strains, locus YIL125W, strain kgd1, active compounds read low 1.01 | S. cerevisiae deletion strains, locus YIR030C, strain dcg1, active compounds read low 0.998 | S. cerevisiae deletion strains, locus YJL095W, strain BCK1, active compounds read low 0.989 | S. cerevisiae deletion strains, locus YJL134W, strain LCB3, active compounds read low 1.01 | S. cerevisiae deletion strains, locus YJL168C, strain set2, active compounds read low 0.994 | S. cerevisiae deletion strains, locus YJL187C, strain SWE1 (second series), active compounds read low 1 | S. cerevisiae deletion strains, locus YJR043C, strain POL32, active compounds read low 1 | S. cerevisiae deletion strains, locus YJR075W, strain HOC1, active compounds read low 1.02 | S. cerevisiae deletion strains, locus YKL009W, strain mrt4, active compounds read low 0.998 | S. cerevisiae deletion strains, locus YKL068W, active compounds read low 0.999 | S. cerevisiae deletion strains, locus YKL085W, strain MDH1 (second series), active compounds read low 0.996 | S. cerevisiae deletion strains, locus YKL085W, strain MDH1, active compounds read low 0.996 | S. cerevisiae deletion strains, locus YKL190W, strain CNB1, active compounds read low 1.01 | S. cerevisiae deletion strains, locus YKR001C, strain vps1, active compounds read low 0.993 | S. cerevisiae deletion strains, locus YLR039C, strain RIC1, active compounds read low 0.996 | S. cerevisiae deletion strains, locus YLR058C, strain SHM2, active compounds read low 1 | S. cerevisiae deletion strains, locus YLR102C, strain apc9, active compounds read low 0.996 | S. cerevisiae deletion strains, locus YLR262C, strain YPT6, active compounds read low 0.984 | S. cerevisiae deletion strains, locus YLR268W, strain sec22, active compounds read low 1 | S. cerevisiae deletion strains, locus YLR330W, strain CHS5, active compounds read low 1.01 | S. cerevisiae deletion strains, locus YLR342W, strain FKS1 (second series), active compounds read low 1.02 | S. cerevisiae deletion strains, locus YLR371W, strain rom2, active compounds read low 1 | S. cerevisiae deletion strains, locus YLR418C, strain cdc73, active compounds read low 0.982 | S. cerevisiae deletion strains, locus YML016C, strain PPZ1, active compounds read low 1.01 | S. cerevisiae deletion strains, locus YML032C, strain rad52, active compounds read low 1.01 | S. cerevisiae deletion strains, locus YML124C, strain tub3, active compounds read low 0.998 | S. cerevisiae deletion strains, locus YMR078C, strain ctf18, active compounds read low 0.994 | S. cerevisiae deletion strains, locus YMR223W, strain ubp8, active compounds read low 1 | S. cerevisiae deletion strains, locus YMR263W, strain SAP30, active compounds read low 1.03 | S. cerevisiae deletion strains, locus YMR307W, strain GAS1, active compounds read low 0.997 | S. cerevisiae deletion strains, locus YNL067W, strain RPL9B, active compounds read low 1.01 | S. cerevisiae deletion strains, locus YNL128W, strain TEP1, active compounds read low 1.01 | S. cerevisiae deletion strains, locus YNL153C, strain GIM3, active compounds read low 1.01 | S. cerevisiae deletion strains, locus YNL233W, strain BNI4, active compounds read low 1 | S. cerevisiae deletion strains, locus YNL250W, strain rad50, active compounds read low 0.999 | S. cerevisiae deletion strains, locus YNL271C, strain bni1, active compounds read low 0.995 | S. cerevisiae deletion strains, locus YNL298W, strain CLA4, active compounds read low 0.985 | S. cerevisiae deletion strains, locus YNL307C, strain MCK1, active compounds read low 0.997 | S. cerevisiae deletion strains, locus YNL322C, strain KRE1, active compounds read low 1.01 | S. cerevisiae deletion strains, locus YNR052C, strain pop2, active compounds read low 1 | S. cerevisiae deletion strains, locus YOL006C, strain TOP1, active compounds read low 0.943 | S. cerevisiae deletion strains, locus YOL012C, strain htz1 1.03 | S. cerevisiae deletion strains, locus YOL147C, strain pex11, active compounds read low 1 | S. cerevisiae deletion strains, locus YOR061W, strain CKA2, active compounds read low 1 | S. cerevisiae deletion strains, locus YOR069W, strain VPS5, active compounds read low 1.01 | S. cerevisiae deletion strains, locus YOR136W, strain idh2, active compounds read low 1 | S. cerevisiae deletion strains, locus YOR144C, strain elg1, active compounds read low 0.996 | S. cerevisiae deletion strains, locus YOR184W, strain ser1, active compounds read low 1.01 | S. cerevisiae deletion strains, locus YOR316C, strain cot1, active compounds read low 1 | S. cerevisiae deletion strains, locus YPL055C, strain LGE1, active compounds read low 1.03 | S. cerevisiae deletion strains, locus YPL241C, strain CIN2, active compounds read low 1 | S. cerevisiae deletion strains, locus YPR119W, strain clb2, active compounds read low 0.988 | S. cerevisiae deletion strains, locus YPR141C, strain kar3, active compounds read low 0.997 | S. cerevisiae deletion strains, locus YPR163C, strain tif3, active compounds read low 0.998 | S. cerevisiae deletion strains, locus YPR167C, strain met16, active compounds read low 1 | S. cerevisiae deletion strains, strain wtn01, active compounds read low 1 | S. cerevisiae strains, strain wild type, active compounds read low 1.04
